# High-throughput results from PubChem BioAssay.
# Most compounds without a hit are left out; they make up all but 18% or so of the library.
# TDP1 cell CPT: growth inhibition of DT40 Tdp1-/-;hTDP1 cells with camptothecin (screen for TDP1 inhibitors); hit rate 12% among 420,000; Potency, µM (top dose mostly 46.2 µM), for the others: at the top dose activity change, negative = growth inhibition, most hits filed as inhibitors; AID 686979; chicken DT40 Tdp1-/-;hTDP1 cells + 20 nM CPT, ATP luminescence, 48 h; note: potency is the fitted concentration of half-maximal effect; nearly all actives have a fitted effect of over 55% in size
#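 Cell growth measured by CellTiter-Glo luminescence after a minimum 48 h, 37 C compound exposure with 20 nM CPT in Tdp1-knockout DT40 cells stably expressing hTDP1, seeded 400/well; qHTS titration format.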
# IL1B secr inh: inflammasome signaling inhibition, IL-1 beta readout. activity change, % at 57.5 µM. hit rate 4.7% among 360,000. THP-1 LPS/ATP IL-1B secretion, AlphaLISA, 16 h; active compounds read low; in the data active = activity change below about -50%; inconclusive = mostly about -30% to -49%
#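 THP-1 cells pretreated 1 hr with compounds (up to 57.5 uM final), then stimulated with LPS (250 ng/mL final) plus ATP (1.25 mM final); secreted IL-1B measured by AlphaLISA after 16 hr, decreased signal indicating inhibition.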
# LDHA block: inhibitors of human lactate dehydrogenase A. P00338. hit rate 0.15% among 480,000. purified LDHA, NADH/diaphorase-resazurin fluorescence; active compounds read low. activity change, % (values are at about 110 or 230 µM); in the data active = activity change below about -30%; inconclusive = mostly about -25% to -30%;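 note: plate controls were DMSO wells for no effect and wells without enzyme for full effect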
#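 Resorufin fluorescence (ex540/em590), read at 0 and 20 min after diaphorase/resazurin addition, reports the NADH left after a 5 min room-temperature reaction of 2 nM human LDH5 with 0.06 mM NADH and 0.2 mM pyruvate.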
# TDP1 cell noCPT: qHTS for Inhibitors of human tyrosyl-DNA phosphodiesterase 1 (TDP1): qHTS in cells in absence of CPT | DT40 Tdp1-/- hTDP1 cells, no CPT, ATP luminescence, 48 h | Potency, µM (top dose mostly 46.2 µM), inactives show top-dose activity change, negative = growth inhibition, most hits filed as inhibitors | hit rate 15% among 420,000; note: potency is the fitted concentration of half-maximal effect; nearly all actives have a fitted effect of over 55% in size
#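 Chicken DT40 Tdp1-/- cells complemented with human TDP1, screened without camptothecin (DMSO vehicle only), 400 cells/well. Compounds pin-transferred, cells incubated at 37 °C for at least 48 hr. Growth read as ATP-dependent luminescence (CellTiter-Glo, 30 min at RT).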
# RORgamma inh: ROR gamma (mouse) transcription inhibition; AID 2551; Drosophila S2 Gal4-RORgamma UAS-luciferase reporter, 20 h; hit rate 5.4% among 310,000; Potency, µM (highest dose often 53.6 µM), without a hit: at the highest dose activity change, negative = inhibition, most hits filed as inhibitors; note: potency is the fitted concentration of half-maximal effect; nearly all actives have a fitted effect of over 60% in size
# Target sequence (P51450 whole entry, looked up, the tested form may be a part): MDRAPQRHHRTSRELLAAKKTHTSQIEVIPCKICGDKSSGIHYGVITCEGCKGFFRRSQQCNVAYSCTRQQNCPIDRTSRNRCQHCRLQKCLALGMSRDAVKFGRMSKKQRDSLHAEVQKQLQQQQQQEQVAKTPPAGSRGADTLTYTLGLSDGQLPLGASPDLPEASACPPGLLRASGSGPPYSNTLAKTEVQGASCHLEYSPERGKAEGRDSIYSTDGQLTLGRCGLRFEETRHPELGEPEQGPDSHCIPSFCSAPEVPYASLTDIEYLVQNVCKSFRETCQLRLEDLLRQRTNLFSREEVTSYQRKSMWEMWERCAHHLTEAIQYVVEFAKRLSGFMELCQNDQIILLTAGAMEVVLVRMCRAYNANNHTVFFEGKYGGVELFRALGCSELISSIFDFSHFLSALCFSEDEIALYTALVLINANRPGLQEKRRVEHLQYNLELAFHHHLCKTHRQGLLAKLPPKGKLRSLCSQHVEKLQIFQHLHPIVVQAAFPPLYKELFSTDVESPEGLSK
#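 In this cell-based reporter format, copper sulfate (700 uM final) drives Gal4–ROR gamma fusion expression from a metallothionein promoter in Drosophila Schneider cells; compounds preincubated 1 hr, reporter read after 20 hr at ambient temperature.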
# Gal4-VP16 FLuc: inhibits Gal4-VP16 luciferase reporter, ROR gamma counter-screen; Drosophila S2 Gal4-VP16 UAS-luciferase, luminescence, 20 h; Potency, µM (top dose mostly 53.6 µM), for inactives: at the highest dose activity, negative = inhibition, hits mostly inhibitors; hit rate 3.5% among 310,000; AID 2546;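 note: Gal4-VP16 expression switched on by copper sulfate through the metallothionein promoter; potency is the fitted concentration of half-maximal effect; nearly all actives have a fitted effect of over 50% in size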
# An asterisk follows results filed as active; ? = inconclusive; . = not tested or not shown; [ ] = remark or other dose. Unless noted, calls come from the whole dose curve; as a rule, active = well fitted curve in the direction sought with a large enough effect; inconclusive = small, poorly fitted or top-dose-only effect, or another doubt; inactive = no such curve, though single readings can be large; an effect the other way counts as inactive or inconclusive. Unless noted, % is set by controls: 0 for no effect and ±100 for the full control effect.
SMILES,TDP1 cell CPT,IL1B secr inh,LDHA block,TDP1 cell noCPT,RORgamma inh,Gal4-VP16 FLuc
COc1ccc(CNC(=O)C2CCN(S(=O)(=O)c3ccc(-c4nn[nH]n4)cc3)CC2)cc1,-5.0%,-2.5,-13.3,-12.3%,2.2%,4.1%
CCOc1ccc2nc(N/C(N)=N/S(C)(=O)=O)nc(C)c2c1,-1.1%,?,-0.9,-27.3%,4.5%,5.9%
O=C(NCc1cccnc1)/C(=C\c1ccc(-c2cccc(Cl)c2)o1)S(=O)(=O)c1ccccc1,4.61µM*,-104.8*,-9.9,5.17µM*,?,12.6µM*
CN(C)C(=S)N=c1ssc(=S)n1Cc1ccccc1,2.59µM*,-2.1,-8.5,3.66µM*,.,.
CN(Cc1ccco1)c1ncnc2ccc(-c3ccccc3C(F)(F)F)cc12,?,.,.,23.1µM*,40.3%,-9.9%
COc1ccc(Cn2ccc3nc(C)c(C(=O)N4CCN(c5ccc(F)cc5)CC4)cc3c2=O)cc1,23.1µM*,.,-2.0,14.6µM*,.,.
Cc1ccc(C)c(N2CCN(C(=O)CN3CCSc4ccccc43)CC2)c1,.,.,-8.0,.,.,.
COc1ccc(OCC(=O)NC(=S)Nc2ccc(N3CCOCC3)c(Cl)c2)cc1,-21.2%,-0.1,-4.2,-14.9%,-82.6%,-2.5%
CCCCn1c(=O)[nH]c(=O)c2c1nc(COC(=O)c1ccccc1C(F)(F)F)n2CC,.,.,3.0,.,.,.
Cc1cc2ncn(CS(C)(=O)=O)c2cc1C,9.6%,13.0,-6.6,4.3%,-0.5%,-3.3%
Cc1ccc(NC(=O)c2cc(=O)c3ccccc3o2)cc1S(=O)(=O)N1CCOCC1,18.4µM*,-0.2,0.3,11.6µM*,31.4%,9.7%
CC(Cl)C(=O)NC(=O)NC(C)(C)C (configuration not stated),.,.,12.2,.,.,.
CCOc1ccc(NCc2nnc(SCC(=O)Nc3nc(-c4ccccc4)cs3)n2-c2ccccc2)cc1,?,-14.1,-6.9,23.1µM*,-10.1%,-28.0%
COc1cccc(/C(C)=N/NC(=O)C2CC2)c1,.,.,1.7,.,.,.
O=C(Sc1cccc2cccnc12)c1ccccc1Br,.,.,.,.,0.794µM*,2µM*
CCCCOc1ncnc2c1[nH]c1ccccc12,10.3µM*,0.6,-12.8,7.31µM*,?,10µM*
Fc1ccc(NC(=S)NCc2ccc3c(c2)OCO3)cc1,?,-20.0,-9.0,?,11.2µM*,?
S=C(Nc1ccc(Cl)c(Cl)c1)NC1CCCCC1,?,-95.3*,-3.8,18.4µM*,2.51µM*,5.62µM*
C[C@]12c3[nH]c4ccc(Cl)cc4c3CCN1C(=O)[C@@H](CC(=O)NCCC1=CCCCC1)C[C@@H]2C(=O)N1CCCCC1,-27.9%,-8.7,-7.4,-21.6%,.,.
COc1ccc(-c2noc(CN3CCCC(C(=O)Nc4ccc(-c5ccno5)cc4)C3)n2)cc1OC (configuration not stated),.,.,2.9,.,.,.
COc1ccc(/C(Cl)=C(/C=N/O)c2ccc(OC)cc2)cc1,.,.,3.6,.,.,.
O=C(c1ccc(S(=O)(=O)NCC2CCCO2)cc1)N1CCc2ccccc21 (configuration not stated),20.6µM*,7.5,-6.7,20.6µM*,-4.4%,?
COc1ccccc1NS(=O)(=O)c1cccc(C(=O)N/N=C/c2ccc(C)o2)c1,-3.2%,-10.9,2.9,-1.2%,11.2µM*,14.1µM*
O=C(COc1ccccc1F)Nc1ccc2nc(SCC(=O)N3CCCC3)sc2c1,?,.,-0.8,13µM*,.,.
CN1CCN(C(=O)CCCN2C(=O)/C(=C/c3cccc(Br)c3)SC2=S)CC1,-21.9%,-100.1*,15.2,?,?,-6.1%
SMILES,TDP1 cell CPT,IL1B secr inh,LDHA block,TDP1 cell noCPT,RORgamma inh,Gal4-VP16 FLuc
CCOc1ccc(C(C)NC(=S)NCc2ccc(Cl)cc2)cc1 (configuration not stated),?,0.0,1.2,?,0.794µM*,12.6µM*
CCCCCC(=O)CC[C@@H]1[C@@H](C/C=C\CCCC(=O)O)[C@@H](O)C[C@H]1O,.,.,.,.,1.6%,-15.2%
Cc1ccc2c(c1)nnn2C1CCN(CC(=O)Nc2ccc3c(c2)OCCO3)CC1,4.6%,-14.3,-1.9,-7.8%,25.3%,-5.3%
CC(=O)Nc1cc(-c2ccoc2)cn2c(-c3ccccc3)cnc12,1.03µM*,-12.1,0.4,0.92µM*,.,.
CC(O)(c1ccccc1)c1nc(-c2ccccc2)cs1 (configuration not stated),20.6µM*,0.0,-2.0,?,.,.
CCOc1ccc(CCNC(=O)CCc2cn(Cc3ccccc3F)c3ccccc23)cc1OCC,?,.,-6.0,?,.,.
CC1CCc2c(c(-c3ccccc3)nc3ccc4ccccc4c23)C1 (configuration not stated),.,.,3.9,.,.,.
O=Cc1cc(Cl)ccc1OC(=O)/C=C/c1ccc(F)cc1,.,.,3.1,.,.,.
CCOc1ccccc1OCC(=O)Nc1nc2ccccc2[nH]1,-22.8%,-4.2,-11.6,?,5.62µM*,?
CN1CCN(C(=O)C[C@H]2CC[C@H]3[C@@H](COC[C@@H](O)CN3Cc3cccc(F)c3)O2)CC1,-12.7%,11.9,1.4,4.0%,.,.
CCCCc1cc(=O)oc2c(CN3CCCC3)c(O)ccc12,4.9%,17.0,-1.1,-11.7%,5.5%,1.5%
CC1Cc2cc(S(=O)(=O)N3CCC(C(=O)N4CCN(c5ccccc5F)CC4)CC3)ccc2N1C(=O)C1CC1 (configuration not stated),?,-51.5*,-3.2,?,8.0%,-3.3%
CC1(C)CC(=O)C2=C(C1)NC(Nc1nc3ccccc3o1)=NC2c1cccc(Cl)c1 (configuration not stated),.,.,-30.3*,.,.,.
COc1cccc2cc(S(=O)(=O)c3ccccc3F)c(=O)oc12,.,.,1.4,.,.,.
Cc1c(C(=O)Nc2ccc3c4c(cccc24)CC3)cccc1[N+](=O)[O-],?,47.0,-0.3,16.4µM*,37.3%,-5.4%
CCCN(CC(=O)Nc1ccccc1C)C(=O)c1ccc(=O)n(Cc2ccccc2)n1,7.4%,-87.0*,0.1,-8.0%,.,.
